Assay results as given in PubChem BioAssay (Tox21).
Inconclusive results are not listed. The source made the active and inactive calls. Unless noted, the call rests on the fitted dose curve; in most records, active means well fitted curve in the direction sought with a large enough effect in the repeat runs; inconclusive means weak or mixed curves; inactive means no such curve, though single readings can be large; an effect the other way counts as inactive or inconclusive.

What was measured:
[1] = qHTS assay to identify small molecule agonists of the peroxisome proliferator-activated receptor delta (PPARd) signaling pathway - cell viability counter screen (AID 743211); further: nearly all actives have a fitted effect of over 55% in size
How it was run: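 Viability was measured as CellTiter-Glo luminescence (30 min, room temperature) in the same wells as the beta-lactamase readout. GeneBLAzer PPARd UAS-bla HEK293H cells received compound after 5 h plating and were incubated 17 h at 37 C.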

[2] = biological target: Peroxisome proliferator-activated receptor delta (Homo sapiens) (UniProt Q03181); experiment: qHTS assay to identify small molecule agonists of the peroxisome proliferator-activated receptor delta (PPARd) signaling pathway (AID 743212; calls by dose curve)
How it was run: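 Beta-lactamase reporter readout: a ratiometric FRET signal from the LiveBLAzer substrate after 2 h at room temperature. Compound exposure at 37 °C in PPARδ-bla HEK293H cells driven by an upstream activator sequence.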

[3] = biological target: Peroxisome proliferator-activated receptor delta (Homo sapiens) (UniProt Q03181); experiment: qHTS assay to identify small molecule antagonists of the peroxisome proliferator-activated receptor delta (PPARd) signaling pathway (AID 743215; active means well fitted inhibition curve with a large enough effect in the signal ratio in the repeat runs, not every such curve was filed as active; the % refers to the signal ratio;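 further: cells stimulated with agonist L165041 at 300 nM final during compound exposure; series mostly up to about 62 µM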)
How it was run: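 Agonist L165041 (300 nM final) added with compound to PPARd-bla HEK293H UAS-bla reporter cells; 17 h incubation at 37 C. Read-out: LiveBLAzer FRET substrate, 2 h at room temperature, fluorescence intensity.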

[4] = qHTS assay to identify small molecule agonists of the farnesoid-X-receptor (FXR) signaling pathway - cell viability counter screen (AID 743218); further: nearly all actives have a fitted effect of over 45% in size
How it was run: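 Viability counter screen in the same wells: CellTiter-Glo luminescence, 30 min room-temperature incubation, measured after the beta-lactamase read. Cells were GeneBLAzer FXR-UAS-bla HEK 293T, compound-treated 16 h at 37C.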

[5] = biological target: Bile acid receptor (Homo sapiens) (UniProt Q96RI1); experiment: qHTS assay to identify small molecule agonists of the farnesoid-X-receptor (FXR) signaling pathway (AID 743220; active means well fitted activation curve with a large enough effect in the signal ratio in the repeat runs, not every such curve was filed as active; the % refers to the signal ratio)
How it was run: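 FXR-UAS-bla HEK 293T cells carrying a UAS-driven beta-lactamase reporter were plated for 5 h at 37C/5% CO2, then exposed to DMSO-dissolved Tox21 10K compounds for 16 h at 37C. A LiveBLAzer B/G FRET substrate was loaded for 2 h at room temperature before fluorescence reading.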

[6] = qHTS assay to identify small molecule antagonists of the farnesoid-X-receptor (FXR) signaling pathway - cell viability counter screen (AID 743221; active means well fitted cell-killing curve with a large enough effect in the repeat runs, not every such curve was filed as active; further: nearly all actives have a fitted effect of over 50% in size)
How it was run: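 Cytotoxicity counter screen run in the FXR-bla reporter wells: HEK 293T cells exposed to compound with 50 uM (final) chenodeoxycholic acid for 16 h, 37 C, then viability measured by CellTiter-Glo luminescence after 30 min, room temperature.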

[7] = biological target: Vitamin D3 receptor (Homo sapiens) (UniProt P11473); experiment: qHTS assay to identify small molecule agonists of the vitamin D receptor (VDR) signaling pathway (AID 743222; calls by dose curve)
How it was run: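 Agonist mode, beta-lactamase reporter: fluorescence from LiveBLAzer B/G FRET substrate (2 h, room temperature) read after 16 h compound treatment at 37 C of VDR-bla cells, which were pre-incubated 4 h after seeding.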

[8] = biological target: Vitamin D3 receptor (Homo sapiens) (UniProt P11473); experiment: qHTS assay to identify small molecule antagonists of the vitamin D receptor (VDR) signaling pathway (AID 743223; active means well fitted inhibition curve with a large enough effect in the signal ratio in the repeat runs, not every such curve was filed as active; the % refers to the signal ratio)
How it was run: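 Antagonist mode: compound added to VDR-bla cells alongside agonist 1alpha,25-dihydroxyvitamin D3 (3 nM final), incubation 16 h at 37C. Read-out is LiveBLAzer FRET fluorescence, 2 h at room temperature.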

[9] = qHTS assay to identify small molecule antagonists of the peroxisome proliferator-activated receptor delta (PPARd) signaling pathway - cell viability counter screen (AID 743213); further: nearly all actives have a fitted effect of over 50% in size
How it was run: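 HEK293H cells with the PPARd UAS-bla reporter, co-treated 17 h at 37 C with compounds and L165041 (300 nM final), were lysed with CellTiter-Glo. Luminescence indicated viable cell content.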

[10] = biological target: Bile acid receptor (Homo sapiens) (UniProt Q96RI1); experiment: qHTS assay to identify small molecule antagonists of the farnesoid-X-receptor (FXR) signaling pathway (AID 743217; active means well fitted inhibition curve with a large enough effect in the signal ratio in the repeat runs, not every such curve was filed as active; the % refers to the signal ratio)
How it was run: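 Antagonist mode: chenodeoxycholic acid at 50 uM final stimulates a UAS-driven beta-lactamase reporter in HEK 293T FXR-bla cells during 16 h, 37C compound exposure. Read-out is FRET substrate fluorescence after 2 h at room temperature.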

Measured: Potency

Peroxisome proliferator-activated receptor delta (Homo sapiens), sequence (Q03181 whole entry, looked up): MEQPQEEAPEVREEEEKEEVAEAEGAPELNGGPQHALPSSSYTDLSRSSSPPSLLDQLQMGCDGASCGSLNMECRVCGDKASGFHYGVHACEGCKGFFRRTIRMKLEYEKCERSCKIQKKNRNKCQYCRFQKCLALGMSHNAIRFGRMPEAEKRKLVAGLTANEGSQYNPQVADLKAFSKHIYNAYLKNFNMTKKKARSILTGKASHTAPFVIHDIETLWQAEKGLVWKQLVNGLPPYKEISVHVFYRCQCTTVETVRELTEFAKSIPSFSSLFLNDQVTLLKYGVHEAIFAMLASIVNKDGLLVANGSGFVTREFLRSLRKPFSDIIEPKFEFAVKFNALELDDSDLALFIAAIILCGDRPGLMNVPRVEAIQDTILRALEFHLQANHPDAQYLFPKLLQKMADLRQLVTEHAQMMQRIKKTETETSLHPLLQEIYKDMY
Vitamin D3 receptor (Homo sapiens), sequence (P11473 whole entry, looked up): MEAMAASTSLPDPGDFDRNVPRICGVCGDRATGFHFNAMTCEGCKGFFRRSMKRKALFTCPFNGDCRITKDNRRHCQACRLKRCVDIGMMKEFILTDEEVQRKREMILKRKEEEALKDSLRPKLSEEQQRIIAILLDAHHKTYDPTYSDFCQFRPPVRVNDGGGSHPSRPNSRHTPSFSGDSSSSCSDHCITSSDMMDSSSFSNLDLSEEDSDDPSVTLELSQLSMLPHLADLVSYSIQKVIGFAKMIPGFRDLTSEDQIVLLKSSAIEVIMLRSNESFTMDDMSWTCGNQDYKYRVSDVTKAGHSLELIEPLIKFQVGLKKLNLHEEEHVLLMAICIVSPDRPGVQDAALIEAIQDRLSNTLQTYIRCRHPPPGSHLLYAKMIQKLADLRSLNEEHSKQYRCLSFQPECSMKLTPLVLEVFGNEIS
Bile acid receptor (Homo sapiens), sequence (Q96RI1 whole entry, looked up): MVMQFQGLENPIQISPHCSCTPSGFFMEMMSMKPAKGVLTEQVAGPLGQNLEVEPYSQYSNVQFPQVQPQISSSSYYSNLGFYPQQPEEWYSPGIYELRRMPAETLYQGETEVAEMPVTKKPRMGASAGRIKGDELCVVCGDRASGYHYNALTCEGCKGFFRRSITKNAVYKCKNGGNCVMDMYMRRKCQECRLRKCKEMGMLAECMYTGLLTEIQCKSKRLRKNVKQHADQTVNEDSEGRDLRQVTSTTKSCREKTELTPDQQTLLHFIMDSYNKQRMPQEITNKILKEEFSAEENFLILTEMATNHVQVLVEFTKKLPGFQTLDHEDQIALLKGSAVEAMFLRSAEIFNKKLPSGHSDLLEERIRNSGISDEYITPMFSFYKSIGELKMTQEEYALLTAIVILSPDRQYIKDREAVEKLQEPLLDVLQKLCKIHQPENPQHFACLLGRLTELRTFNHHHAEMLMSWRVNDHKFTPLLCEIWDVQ

CCN(CCCc1ccccc1)CCCc1ccccc1
not listed: [9] | [10]
inactive: all other assays above

C=CCCC=C
inactive: [1] | [2] | [3] | [4] | [5] | [6]

CC(C)=CCC[C@](C)(O)[C@@H]1CC=C(C)CC1
inactive: [1] | [2] | [9] | [4] | [7]

COC(=O)c1ccc2cc(C(=O)OC)ccc2c1
inactive: [1] | [2] | [4]

Oc1ccccc1C=NCc1ccccc1
not listed: [2]
inactive: all other assays above

CC(=O)Nc1ccc(C)c(Cl)c1
not listed: [4] | [9] | [10]
inactive: all other assays above

C[C@]12C(=O)OC(=O)[C@H]1[C@H]1C=C[C@@H]2C1
inactive: [1] | [2] | [4] | [7] | [8]

O=C1N(c2ccccc2)c2ccccc2C1(Cc1ccncc1)Cc1ccncc1
inactive: [1] | [2] | [3] | [6] | [7]

O=CCCc1ccccc1
inactive: [1] | [2] | [9] | [6] | [7] | [8]

Cc1ccc(C)c(N)c1
not listed: [3] | [8]
inactive: all other assays above

COc1cc(Cl)ccc1Cl
inactive: [1] | [2] | [3] | [4] | [7] | [8]

CO[Si](C)(C)OC
inactive: [1] | [2] | [9] | [6]

CCCCNc1ccc(C(=O)OCCN(CC)CC)cc1
inactive: [1] | [2] | [3] | [4] | [6] | [7]

CCCCCCCOC(=O)CCC
not listed: [5] | [9] | [10]
inactive: all other assays above

FC(F)(F)C(Cl)(Cl)Cl
not listed: [2] | [8]
inactive: all other assays above

C[C@@H]1CN(c2c(F)c(N)c3c(=O)c(C(=O)O)cn(C4CC4)c3c2F)C[C@H](C)N1
not listed: [3]
inactive: all other assays above

CCN(O)CC
inactive: [1] | [2] | [3] | [6] | [8]

CCCC(CCC)(C(=O)OCC)C(=O)OCC
inactive: [1] | [2] | [9] | [5] | [8]

O=C(O)CN(CCN(CC(=O)O)CC(=O)O)CCN(CC(=O)O)CC(=O)O
inactive: [1] | [2] | [9] | [4] | [6] | [7]

COc1ccc(S(=O)(=O)Nc2nnc(CC(C)C)s2)cc1
inactive: [1] | [9]

CCOC(=O)c1cc(=O)c2c(OCC(COc3cccc4oc(C(=O)OCC)cc(=O)c34)OC(=O)[C@@H](N)CCCCN)cccc2o1
not listed: [3] | [6]
inactive: all other assays above

CCc1cc(Cl)c(OC)c(C(=O)NC[C@@H]2CCCN2CC)c1O
inactive: [1] | [2] | [9] | [3] | [7] | [8]

CCCCC(CC)COC(=O)COc1cc(Cl)c(Cl)cc1Cl (centres undefined)
not listed: [2] | [7] | [8]
inactive: all other assays above

CCCCNCCCC
not listed: [5] | [9] | [10]
inactive: all other assays above

CC/C=C\CCOC(=O)C(C)C
inactive: [1] | [2] | [9] | [4] | [6] | [8]

CC1(C)C(=O)N(Cl)C(=O)N1Br
inactive: [1] | [2] | [9] | [4] | [6]

CCCOCCC
inactive: [1] | [2] | [9] | [4] | [6] | [7]

CC(C)C(=O)OCC(C)(C)C(O)C(C)C (centres undefined)
not listed: [3] | [10]
inactive: all other assays above

C/C(=N\O)[C@@H](C)NCC(C)(C)CN[C@H](C)/C(C)=N/O
not listed: [3] | [5] | [10]
inactive: all other assays above

Cc1cccc(C)c1NC(=O)CN1CCCCCC1
inactive: [1] | [9] | [3] | [8]

O=c1oc2c(O)c(O)cc3c(=O)oc4c(O)c(O)cc1c4c23
not listed: [2] | [3] | [5]
inactive: all other assays above

O=C1CCN(c2ccccc2)N1
inactive: [1] | [9] | [10] | [5] | [6]

Cc1onc(-c2ccccc2)c1C(=O)Cl
inactive: [1] | [9] | [10] | [4] | [5]

O=C(Cl)c1cccc([N+](=O)[O-])c1
not listed: [2] | [7]
inactive: all other assays above
